PubChem BioAssay AID560 (The Scripps Research Institute Molecular Screening Center, 2006)
Among all 65,000 compounds or so, about 980 (1.5%) were called active.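 The calls were made as follows: active = activation above the mean of all tested compounds plus 3 SD (cut at about 49% in these data); inactive = the rest.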 Only a selection was taken, and actives are over-represented in it overall.

The molecules below were run against Nuclear receptor ROR-alpha (Homo sapiens) (UniProt P35398) (assay: RORA ligand-binding domain transcriptional activation – cell-based, luminescence, primary screen (AID 560;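 also: 0% = DMSO-treated RORA cells and 100% = added signal equal to DMSO minus mock-transfected cells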)). Conditions: CHO-K1 Gal4-RORA LBD luciferase reporter, at 10 µM, active compounds read high, percent increase over mock-subtracted basal signal.
Nuclear receptor ROR-alpha (Homo sapiens), sequence (P35398 whole entry, looked up, the tested form may be a part): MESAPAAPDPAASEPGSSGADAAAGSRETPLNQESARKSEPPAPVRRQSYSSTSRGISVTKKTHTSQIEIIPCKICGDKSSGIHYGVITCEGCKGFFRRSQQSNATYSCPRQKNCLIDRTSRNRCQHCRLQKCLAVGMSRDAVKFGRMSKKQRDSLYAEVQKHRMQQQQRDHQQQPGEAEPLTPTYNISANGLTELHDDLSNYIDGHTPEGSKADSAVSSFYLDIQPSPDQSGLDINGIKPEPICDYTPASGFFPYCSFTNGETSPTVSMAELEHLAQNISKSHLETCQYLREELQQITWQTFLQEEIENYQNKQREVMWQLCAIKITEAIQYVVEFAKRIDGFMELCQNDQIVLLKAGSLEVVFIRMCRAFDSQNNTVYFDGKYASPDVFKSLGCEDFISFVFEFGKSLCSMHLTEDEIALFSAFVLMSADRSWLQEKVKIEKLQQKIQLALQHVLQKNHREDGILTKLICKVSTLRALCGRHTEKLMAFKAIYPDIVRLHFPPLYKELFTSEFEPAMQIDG
With `CCOC(=O)c1c(C)[nH]c(C(=O)COc2ccc3c(c2)OCO3)c1C` the activation was 28.3% (inactive). In the case of `COCCn1nnnc1CN1CCC(NC(=O)Nc2cccc(OC)c2)CC1`, the activation is reported as -9% (inactive). `Cc1ccsc1-c1nc(CSCC(=O)NCCN2CCCC2)c(C)o1` was tested, and the activation was 4.3% (inactive). `CCN1C(=O)/C(=C2/Sc3ccccc3N2CCCS(=O)(=O)O)SC1=S` was tested, and the activation was -2.8% (inactive). `O=C(CN1C(=O)COc2ccccc21)NCCN1CCc2ccccc2C1` was tested, and the activation was 20.9% (inactive). In the case of `c1ccc2c(c1)OCC(CNc1ncnc3nc[nH]c13)O2` (centres undefined), the activation is reported as 20.1% (inactive). In the case of `O=S(=O)(c1cccs1)N1CCc2ccccc2C1`, the activation is reported as -7.5% (inactive). For `Cc1ccc(Cc2nc(-c3cccc(C)c3)no2)cc1`, the activation was 51.5% (active). With `COc1cc(OC)c(C(=O)Nc2ccc(N(C)C)cc2)cc1OC` the activation was 58.1% (active). `O=C(CN1CCN(c2ccccn2)CC1)NCc1cccs1` was tested, and the activation was 1.8% (inactive). `CCN(CC)S(=O)(=O)c1cccc(C(=O)Nc2ccccc2)c1` was tested, and the activation was 2.7% (inactive). In the case of `CCc1c(C)sc(NC(=O)OC)c1C(=O)N1CCOCC1`, the activation is reported as -6.7% (inactive). `O=C(COc1ccccc1)N1CCc2ccccc2C1` was tested, and the activation was 18.5% (inactive). In the case of `Cn1c(=O)n(C)c2cc(C(=O)Nc3ccc4c(c3)OCO4)ccc21`, the activation is reported as 19.1% (inactive). For `c1ccc2[nH]c(-c3nc4ccccc4[nH]3)nc2c1`, the activation was 14.8% (inactive). `C=CCOC(=O)C1=C(C)OC(N)=C(C#N)C1c1ccc(F)cc1` (centres undefined) was tested, and the activation was -35.4% (inactive). `COc1cccc(OCC(=O)Nc2ccccc2C(N)=O)c1` was tested, and the activation was 1.9% (inactive). For `CCS(=O)(=O)n1nc(-c2ccccc2)nc1SCc1ccccc1`, the activation was 32.6% (inactive). With `Cn1c(=O)n(CCc2ccccc2)c(=O)c2c1nc1n2CCCN1c1ccccc1` the activation was 8.2% (inactive). With `CC(=O)Nc1ccc(NC(=O)CN2CCCC(C)C2)c(Cl)c1` (centres undefined) the activation was 7.9% (inactive). For `COc1cccc(C(=O)c2cc3ccc(O)cc3oc2=O)c1`, the activation was 0.2% (inactive). `O=C(c1cccs1)N1CCN(C(=O)N2CCOCC2)CC1` was tested, and the activation was 8.8% (inactive). `CCOC(=O)c1csc(NC(=O)c2ccc(S(=O)(=O)N3CCCC3)cc2)n1` was tested, and the activation was 8.6% (inactive). With `COc1cc(N=Cc2c(O)[nH]c3ccccc23)cc(OC)c1OC` the activation was -15.8% (inactive). For `Cc1ccc(-c2noc(CN3CCN(Cc4ccccc4)CC3)n2)cc1`, the activation was -1.1% (inactive). For `COc1ccc(-n2c(SC)nc(O)cc2=O)cc1`, the activation was -8.4% (inactive). In the case of `CCNC(=O)CN(c1ccc(C)cc1)S(=O)(=O)c1ccc(SC)cc1`, the activation is reported as -24% (inactive). `O=C(C1CCN(S(=O)(=O)Cc2ccccc2)CC1)N1CCCc2ccccc21` was tested, and the activation was 12.2% (inactive). In the case of `COc1ccc(CC(=O)Nc2ccc(-c3nnc(-c4ccccc4)o3)cc2)cc1`, the activation is reported as 8.7% (inactive). With `Cc1nnc(SCC(=O)Nn2cnnc2)s1` the activation was 2.5% (inactive). In the case of `O=C(O)CSCc1nc2ccccc2s1`, the activation is reported as 18.2% (inactive). In the case of `CC(C)c1ccc(NC(=O)NC2CCCCC2)cc1`, the activation is reported as 85.1% (active). In the case of `COc1ccc(-c2cc3ccc(OCc4nn[nH]n4)cc3oc2=O)cc1`, the activation is reported as -23.3% (inactive). With `CCOC(=O)c1nc(-c2ccc3c(c2)OCO3)[nH]c1C` the activation was 66.7% (active). `O=C(CS(=O)(=O)Cc1ccccc1)NCC1CCCO1` (centres undefined) was tested, and the activation was 11.4% (inactive). In the case of `CCn1c(SCCC(C)C)nnc1-c1c[nH]c2ccccc12`, the activation is reported as 8.7% (inactive). With `COCn1c(COc2ccccc2)nc2ccccc21` the activation was 53.4% (active). With `O=C(Nc1nncs1)c1ccccc1NS(=O)(=O)c1cccs1` the activation was 2.5% (inactive). In the case of `COC(=O)c1cccc(NC(=O)CN2CCC(NC(=O)c3cc(OC)c(OC)c(OC)c3)CC2)c1`, the activation is reported as 17.2% (inactive). For `CCn1cc(C(=O)NCC2CCCO2)c(=O)c2cc(S(=O)(=O)N3CCCCC3)ccc21` (centres undefined), the activation was -5.2% (inactive). For `COc1ccc(OC)c2c1sc(=NC(=O)CN1C(=O)CCC1=O)n2C`, the activation was -2.8% (inactive). In the case of `Cc1ccc(CN2C(=O)CCC2C(=O)NCCCN2CCCCC2C)cc1` (centres undefined), the activation is reported as 13.7% (inactive). `CCN(CC)S(=O)(=O)c1cc(C(=O)Nc2ccccn2)ccc1C` was tested, and the activation was 59.6% (active). `COc1ccccc1N1CCN(C(=O)c2cc(-c3ccc(Br)cc3)on2)CC1` was tested, and the activation was -2.4% (inactive). In the case of `O=C(NCc1cn2ccsc2n1)Nc1cccc(Cl)c1`, the activation is reported as 45.8% (inactive). For `O=C(Nc1ccccc1F)c1cc(S(=O)(=O)N2CCCCC2)cs1`, the activation was 0.6% (inactive). In the case of `O=C(C1CCCO1)N1CCC(c2nc3ccccc3[nH]2)CC1` (centres undefined), the activation is reported as -13.4% (inactive). For `Clc1ccc(Nc2nc(-c3cccs3)cs2)nc1`, the activation was 41.7% (inactive). For `N#Cc1nc(COc2ccc(-c3ccccc3)cc2)oc1NCc1cccnc1`, the activation was -0.3% (inactive). `CN(c1ccc(C(=O)NCCC2=CCCCC2)cc1)S(C)(=O)=O` was tested, and the activation was 63% (active). For `COc1ccc(-n2ncc3c(N4CCCc5ccccc54)ncnc32)cc1`, the activation was 50.2% (active). For `N#Cc1nc(Cc2ccccc2)oc1NCCc1ccccc1`, the activation was 54.1% (active). `Cn1c(SCc2c(F)cccc2Cl)nnc1-c1cnccn1` was tested, and the activation was 62.8% (active). In the case of `O=S(=O)(NCc1ccccn1)c1ccc(Br)s1`, the activation is reported as -0.5% (inactive). In the case of `O=C(CCn1c(=O)oc2ccccc21)Nc1ccon1`, the activation is reported as 8.2% (inactive). In the case of `Cc1ccccc1-c1nnn(CC(=O)c2ccc(S(=O)(=O)N3CCCC3)cc2)n1`, the activation is reported as -9.2% (inactive). `CC(=O)Oc1ccc(C(=O)Nc2nccs2)cc1` was tested, and the activation was 61% (active). With `CC(=O)Nc1cccc(-c2cnc3ccccc3n2)c1` the activation was 72.9% (active). In the case of `O=C(Nc1ccc(-c2nnc(-c3ccccc3)o2)cc1)c1ccc(Br)o1`, the activation is reported as 9.1% (inactive). With `C=C(C)Cn1c(SCC(=O)NCc2ccco2)nc2sc3c(c2c1=O)CCC3` the activation was -4% (inactive). For `CC(C)C(c1nnnn1CCc1ccccc1)N1CCN(C(=O)c2ccco2)CC1` (centres undefined), the activation was -9% (inactive). `O=C(Nc1ccc(Cl)cn1)Nc1cccs1` was tested, and the activation was 42.6% (inactive). In the case of `O=C(Cn1cc2c(n1)CCCCC2)NCCN1CCOCC1`, the activation is reported as -13.6% (inactive). For `COc1cccc(CNC(=O)C2CCN(S(=O)(=O)c3cccc4cccnc34)CC2)c1`, the activation was -6.7% (inactive). `CCN1C(=O)/C(=C2\SC(N3CCCCC3)=NC2=O)c2ccccc21` was tested, and the activation was 84.9% (active). `COc1ccc2oc(=O)c(C(=O)N3CCCc4ccccc43)cc2c1` was tested, and the activation was -10.5% (inactive). In the case of `CC(C)OC(=O)c1sc2nc3c(cc2c1N)C(=O)CCC3`, the activation is reported as 47.6% (inactive). For `CCC(=O)Oc1cccc(C(=O)Nc2ccc(-c3nnc(-c4ccco4)o3)cc2)c1`, the activation was 112% (active). `CCS(=O)(=O)N1CCC(C(=O)N2CCN(c3ccccc3)CC2)CC1` was tested, and the activation was -6.6% (inactive). In the case of `COc1ccc(CCNC(=O)CN2CCC(n3nnc4cc(F)ccc43)CC2)cc1OC`, the activation is reported as -11.2% (inactive). In the case of `O=C(CCCn1c(SCC(=O)c2ccc(F)cc2)nc2ccccc2c1=O)NCc1ccco1`, the activation is reported as 40.5% (inactive). For `Cc1ccc2c(c1)N(C(=O)CCC(=O)N1CCc3ccccc3C1)CCO2`, the activation was 0.5% (inactive). With `COc1ccc(Nc2oc(-c3ccccc3Cl)nc2C#N)cc1` the activation was 98.6% (active). In the case of `Cc1cc2nc(-c3ccc(NC(=O)c4cccnc4)cc3)oc2cc1C`, the activation is reported as 71.6% (active). In the case of `O=C(Nc1ccc(Cl)cn1)c1cnn2cccnc12`, the activation is reported as 62% (active). With `Cc1ccsc1C(=O)OCC(=O)c1cc(C)n(CC2CCCO2)c1C` (centres undefined) the activation was -85.1% (inactive). `O=c1oc2cc(O)ccc2cc1-c1ccc(F)cc1` was tested, and the activation was 61.8% (active). For `Cn1c(=NC(=O)C2CC2)sc2cc(F)cc(F)c21`, the activation was 27.7% (inactive). With `COc1ccc(NC(=O)c2ccc(OC)cc2)cc1` the activation was 25.7% (inactive). With `COc1cc(C2C(C#N)=C(N)Oc3n[nH]c(-c4ccccn4)c32)cc(OC)c1OC` (centres undefined) the activation was 7.4% (inactive). `CCOCCCNS(=O)(=O)Cc1ccccc1` was tested, and the activation was -16.2% (inactive). `OCCCN1c2ccccc2Nc2nnc(-c3ccccc3)cc21` was tested, and the activation was 56.8% (active). For `Cn1c(SCc2nc3ccccc3s2)nnc1-c1ccc2c(c1)OCO2`, the activation was 37.8% (inactive). With `COC(=O)c1cc(C(=O)OC)cc(N2C(=O)CC(N3CCN(c4ccccc4)CC3)C2=O)c1` (centres undefined) the activation was 15.5% (inactive). In the case of `CC(C)CC(=O)N=C1SC2CS(=O)(=O)CC2N1CCc1ccccc1` (centres undefined), the activation is reported as -3.3% (inactive). With `CC(=O)N1CCN(c2ccc(NCc3ccc(C(C)C)cc3)cc2)CC1` the activation was -17.3% (inactive). With `COCc1nc2ccccc2n1Cc1ccccc1Br` the activation was -6.2% (inactive). For `Cc1cc(NC(=O)c2cnn3cccnc23)n(-c2ccccc2)n1`, the activation was 10% (inactive). `COc1ccc(N2CCN(C(=O)CSc3ncnc4c3cnn4-c3ccc(OC)cc3)CC2)cc1` was tested, and the activation was -12.8% (inactive). `O=C(CN1C(=O)C2C3C=CC(C3)C2C1=O)NCCc1ccccc1Cl` (centres undefined) was tested, and the activation was 0.8% (inactive). With `C#CCN1C(=O)C(O)(CC(=O)c2cc(OC)ccc2OC)c2ccccc21` (centres undefined) the activation was -9.4% (inactive). In the case of `N#Cc1nc(-c2ccc(OCc3ccccc3)cc2)oc1NCCCN1CCOCC1`, the activation is reported as 17% (inactive). With `O=C1C(C=NCC2CCCO2)=C(O)c2ccccc21` (centres undefined) the activation was 48.7% (active). With `Cc1ccnc(NC(=O)c2ccc(NC(=O)c3ccco3)cc2)c1` the activation was 29.2% (inactive). `CCN(CC)C(=O)CSc1nnc(-c2cnccn2)n1-c1ccc(C)cc1` was tested, and the activation was 12% (inactive). For `COc1ccc(-c2nc(-c3ccccc3)no2)c(OC)c1`, the activation was -78.4% (inactive). For `c1ccc2c(NCC3CCCO3)nc(-c3ccncc3)nc2c1` (centres undefined), the activation was -11.3% (inactive). For `CC(=O)N1CSCC1C(=O)O` (centres undefined), the activation was 15.8% (inactive). With `Cc1ccc(C(=O)N2CCN(C3CCCCC3)CC2)s1` the activation was -13.8% (inactive). `COc1cccc2sc(Nc3nc(C)c(C(C)=O)s3)nc12` was tested, and the activation was 39.6% (inactive). For `COc1ccc(-c2nc(SCC(=O)N3CCOCC3)n[nH]2)cc1`, the activation was 8.1% (inactive). `O=C(Nc1nn(Cc2ccccc2F)cc1Br)c1cccs1` was tested, and the activation was -5.3% (inactive). `Cc1ccc(NC(=O)CN2CCC3(O)CCCCC3C2c2ccc3c(c2)OCO3)c(C)c1` (centres undefined) was tested, and the activation was 11.9% (inactive). For `Cn1c(SCC(=O)c2cccs2)nnc1-c1ccco1`, the activation was 20.4% (inactive).
